According to PubChem BioAssay AID463213 (Sanford-Burnham Center for Chemical Genomics, 2010):
In all, about 7,400 compounds went through this assay and about 4,100 (55%) were called active.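 The calls were made as follows: active = inhibition of yeast growth at or above a set limit in either of two repeat tests at 20 µM; inactive = the rest.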 The set was probably picked from earlier hits. These entries were drawn from the full list.

Assay: growth inhibitors of tim10-1 mutant yeast, confirmation, single concentration, luminescence, S. cerevisiae (AID 463213)
Conditions: S. cerevisiae tim10-1 ts strain growth, BacTiter-Glo, 24 h; at 20 µM; stronger effect = higher value

| Structure (SMILES) | inhibition |
| --- | --- |
| Cc1nc2ccccn2c1P(=S)(N1CCCCC1)N1CCCCC1 | 38.4% (active) |
| COc1cccc(N2C(=O)NC(=O)/C(=C\c3ccc([N+](=O)[O-])s3)C2=O)c1 | 76.5% (active) |
| O=C1NC(=O)N(c2ccccc2)C(=O)/C1=C/c1ccc([N+](=O)[O-])s1 | 75.3% (active) |
| N#CC1=C(N)Oc2c(c(=O)oc3ccccc23)C1c1ccccc1OC(=O)c1cccs1 (stereo not given) | 22.8% (inactive) |
| CCCCCn1c(=O)c(C(=O)Nc2c(C)n(C)n(-c3ccccc3)c2=O)c(O)c2ccccc21 | 6.15% (inactive) |
